Compound activity: PubChem, several laboratories
The list is not random: actives were taken first. Their share in the collection is about 0.79%.
E coli growth-1 = E. coli growth inhibition. Escherichia coli growth, OD600, 23 h; stronger effect = lower value. OD600 absorbance (concentration not given with the values). 0.21% of 330,000 active. AID 1053175;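 active = OD600 absorbance below the run mean of sample wells minus 3.6 SD, in any replicate, cut at about 0.56 in these data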
phage Ecoli inh = E. coli growth loss with phage present; AID 651602; 0.26% of 360,000 active; growth absorbance; inhibition, % at 11.9 µM; in the data active = inhibition above about 11%
AddAB inh = less growth of phage-infected E. coli with AddAB | 0.29% of 330,000 active | inhibition, % at 11.9 µM | AID 435030 | E. coli expressing H. pylori AddAB, absorbance growth; in the data active = inhibition above about 12%;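 note: 0% = vehicle wells of infected cells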
Tat transport = blocks Tat-dependent protein export in E. coli; 0.036% of 340,000 active; E. coli MC4100 TorA-mCherry Tat export, fluorescence; inhibition, % at 10 µM;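 active = mean replicate inhibition at least 50% and at least half of replicates individually reaching 50%; inconclusive = only one of the two criteria met; inactive = neither criterion met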;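 note: exported cargo escapes ClpAP degradation while cytoplasmic cargo is degraded and loses fluorescence; 0% = median of neutral control wells and 100% = median of NaSCN control wells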
E coli growth-2 = counter-screen for AddAB inhibitors: E. coli growth inhibition; E. coli V3065 growth, OD600 absorbance, 18 h; inhibition, % at 11.9 µM; 0.27% of 330,000 active; AID 449728;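 active = inhibition above the campaign's mean inhibition across all tested compounds plus 3 SD, cut at about 9.9% in these data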;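 note: uninfected addAB+ strain grown without phage in ampicillin broth; 0% = DMSO wells and 100% = ciprofloxacin 0.95 µg/ml wells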
AI-2 QS mod = Vibrio harveyi AI-2 quorum sensing modulation. Vibrio harveyi JMH597 AI-2 luminescence/OD600 ratio, 9 h; stronger effect = lower value; strain lacks LuxN and CqsS sensors; 0 = neutral-control median. activity change, % at 7.5 µM. 0.4% of 300,000 active; in the data active = activity change below about -75%, passing the limit was not always enough; inconclusive = no clear call, values can overlap the other calls;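 note: luminescence divided by OD600 gain over 9 h not by final OD600 alone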
JMH597 growth = retest Vibrio harveyi JMH597 growth inhibition. AID 2726. growth inhibition, % at 7.5 µM. shares compounds with AI-2 QS mod. 1% of 750 active. OD600 absorbance, 9 h; lacks LuxN and CqsS sensors;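 active = every replicate shows growth inhibition above 50%; inconclusive = at least half, but not all, replicates pass that cutoff; inactive = fewer than half of replicates pass it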
BB721 lum counter = retest counter-screen: BB721 constitutive quorum sensing luminescence decrease | shares compounds with AI-2 QS mod | Vibrio harveyi BB721 luminescence, 9 h | inhibition, % at 7.5 µM | 95% of 750 active | AID 2727;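 active = inhibition above about 80% in every replicate, not just on average, limit read from the data; inconclusive = at least half of replicates past the limit, but not all; inactive = fewer than half of replicates past the limit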
BB721 growth = retest: inhibitors of Vibrio harveyi BB721 growth. OD600 absorbance, 9 h. growth inhibition, % at 7.5 µM. shares compounds with AI-2 QS mod. AID 2728. 3% of 750 active;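 active = every replicate shows growth inhibition above 50%; inconclusive = at least half but not all replicates above 50% inhibition; inactive = under half of replicates above 50% inhibition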
AI-2 QS JMH597 = Vibrio harveyi AI-2 signaling luminescence modulation – JMH597 strain, confirmation | shares compounds with AI-2 QS mod | inhibition, % at 7.5 µM | Vibrio harveyi JMH597 AI-2 quorum sensing luminescence, 9 h; luxN and CqsS knockout, AI-2 only | 97% of 750 active;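 active = every replicate shows more than 75% inhibition of signal versus neutral control wells; inconclusive = half to three quarters of replicates exceed 75% inhibition; inactive = fewer than half of replicates exceed 75% inhibition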
The depositor's hits bear a star; ? = inconclusive; . = no result shown.

SMILES	E coli growth-1	phage Ecoli inh	AddAB inh	Tat transport	E coli growth-2	AI-2 QS mod	JMH597 growth	BB721 lum counter	BB721 growth	AI-2 QS JMH597
O=C(NCc1ccccc1Cl)C(=O)c1c[nH]c2ccccc12	0.71	3	2	-3	4	-83*	-15	94*	16	95*
CC(=O)c1ccc(NC(=O)CNCc2cccs2)cc1	0.65	3	1	5	-1	-11	.	.	.	.
CC(C)c1ccc(NC(=O)COc2ccccc2)cc1	0.63	2	3	3	1	-20	.	.	.	.
O=C(O)c1ccc(NCc2ccc(Br)cc2)cc1	0.65	3	-1	-6	1	-96*	-8	100*	12	100*
CC1CN(C(C)CO)C(=O)Cc2cc(NC(=O)C3CCCCC3)ccc2OC1CN(C)S(=O)(=O)c1ccccc1 (configuration not stated)	0.63	.	.	.	.	.	.	.	.	.
O=[N+]([O-])c1ccc(NC2CCCC2)cc1	0.64	2	1	3	-1	-83*	28	93*	20	94*
COC(=O)C1=C(C(=O)OC)C2N(Cc3ccccc3)c3ccccc3[C@@]23CC(C(=O)OC)N(C(=O)COCc2ccccc2)C3=N1 (some centres not stated)	0.71	.	.	.	.	.	.	.	.	.
Cc1ccc(OCC(=O)O/N=C(\N)c2cccnc2)cc1	0.63	2	2	-3	2	-84*	8	92*	13	95*
CCOC(=O)C1C2COc3ccc(Cl)cc3C2N2C(=O)c3cc(C)ccc3NC(=O)[C@@]12C (some centres not stated)	0.71	.	.	.	.	.	.	.	.	.
O=C(/C=C/c1ccccc1Cl)NCc1cccs1	0.67	-2	2	-2	2	-93*	14	97*	1	98*
c1ccc(OCc2nc(-c3cccs3)no2)cc1	0.64	2	1	-4	2	-84*	24	96*	11	97*
COc1cc(OC)c(OC)cc1C=Nn1c(C)nc2ccccc2c1=O	0.69	.	.	.	.	.	.	.	.	.
CS(=O)(=O)c1ccc(C(=O)NC(Cc2ccccc2)c2ccccc2)cc1 (configuration not stated)	0.69	1	3	9	2	28	.	.	.	.
Cc1ccc(/C=N/NC(=O)CNC(=O)c2cccs2)cc1	.	0	1	0	0	-90*	2	97*	11	97*
Nc1nnn(CC(=O)NN=Cc2cccc3ccccc23)n1	0.66	.	.	.	.	.	.	.	.	.
C#CCOCCOCCOCCNc1nc(N2CCOCC2)nc(N2CCN(C(=O)CCCCCCCCCCNC(=O)C(CO)n3cc(CCCSC)nn3)CC2)n1 (configuration not stated)	0.68	.	.	.	.	.	.	.	.	.
Cc1cccn2c(=O)c(C=NO)c(N3CCOCC3)nc12	0.66	.	.	.	.	.	.	.	.	.
COc1ccc(C=NNC(=O)Cn2nc([N+](=O)[O-])cc2C)c(OC)c1OC	0.65	.	.	.	.	.	.	.	.	.
Cc1ccc(CNC(=O)/C=C/c2ccccc2Cl)cc1	0.78	0	3	-4	0	-93*	-4	96*	-3	97*
O=C(Cn1nnc(-c2ccccc2)n1)c1ccccc1	0.66	2	3	3	4	-94*	28	98*	2	99*
c1ccc(CSc2nnc(-c3ccco3)o2)cc1	.	0	5	5	3	-87*	15	95*	0	96*
COc1ccc(OC)c(C(C)=NNc2ccc(C(=O)O)cc2)c1	0.69	.	.	.	.	.	.	.	.	.
Cc1ccc(CC(=O)O/N=C(\N)c2ccccn2)cc1	0.73	1	1	-1	-3	-84*	25	87*	22	91*
O=[N+]([O-])c1ccc(NCCCNS(=O)(=O)c2ccccc2)cc1	0.69	4	4	-1	1	?	11	97*	6	97*
Cc1cccc(Oc2cnn(C(C)(C)C)c(=O)c2Cl)c1	0.65	1	1	3	-1	-92*	21	96*	-19	98*
SMILES	E coli growth-1	phage Ecoli inh	AddAB inh	Tat transport	E coli growth-2	AI-2 QS mod	JMH597 growth	BB721 lum counter	BB721 growth	AI-2 QS JMH597
Cc1ccc(NC(=O)CCCC2CCCCC2)c(O)c1	0.74	3	1	2	2	-91*	-16	97*	1	98*
CC(=O)Nc1ccc(C(=O)OCc2ccc(F)cc2)cc1	0.72	4	0	-3	0	-83*	11	93*	31	92*
COc1ccc(CC(=O)O/N=C(\N)c2ccc(C)cc2)cc1	0.65	2	0	-2	-1	-89*	-35	96*	-56	97*
O=c1[nH]c(=O)n(C2CC(O)C(CO)O2)cc1Br (configuration not stated)	.	11	.	1	.	.	.	.	.	.
O=C(NNc1nc2cc3c(cc2s1)OCCO3)c1ccccc1	.	3	-4	1	-1	-93*	-6	98*	18	98*
CCc1ccc2nc(NC(=O)CSCc3c(C)noc3C)sc2c1	0.68	1	3	-3	-4	-90*	11	94*	-109	96*
O=C(Nc1ccccc1Cl)C1Cc2ccccc2OC1=NO (configuration not stated)	0.64	.	.	.	.	.	.	.	.	.
CNC(=O)Nc1cccc(C(F)(F)F)c1	0.7	10	8	0	5	12	.	.	.	.
CCC(=O)NC(c1ccco1)c1cc(Cl)c2cccnc2c1OC (configuration not stated)	0.68	1	0	-20	-1	.	.	.	.	.
CN(c1ccccc1)S(=O)(=O)c1cccc(NC(=O)Cn2cnc3ccccc3c2=O)c1	0.82	2	3	-1	-1	-93*	55	99*	88*	99*
O=C(/C=C/c1cccc(F)c1)NCc1ccc2c(c1)OCO2	0.65	2	2	-4	-3	-88*	-6	96*	-10	97*
COc1ccc2cc(CCNC(=O)c3ccc(Br)o3)c(=O)[nH]c2c1	0.73	3	1	-6	1	46	.	.	.	.
O=C(CNC(=O)c1ccco1)Nc1ccc(S(=O)(=O)N2CCCC2)cc1	0.65	0	2	15	-1	-94*	23	98*	-156	99*
CCCCNC1=CC(=O)C(NCCCC)=CC1=O	0.69	4	.	9	.	.	.	.	.	.
Fc1ccc(Br)cc1C=NN1CCN(c2ccccc2)CC1	0.68	.	.	.	.	.	.	.	.	.
Cc1nc2ccc(N)cc2c(=O)n1Cc1ccc(Cl)cc1	0.69	4	2	15	-1	10	.	.	.	.
COc1ccc(S(=O)(=O)N2CCOC2CNC(=O)C(=O)NCCc2ccccc2)cc1OC (configuration not stated)	0.79	1	-2	-9	-2	17	.	.	.	.
CCn1ccc(=O)c2cc3c(cc21)OCO3	0.68	0	3	14	2	13	.	.	.	.
